Drawing on PubChem BioAssay (NCI), this text covers growth inhibition for eight compounds.

This experiment can be described thus: NCI Yeast Anticancer Drug Screen. Data for the rad14 strain (AID 159).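 Also: 0% = growth of vehicle-treated control cultures.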 The note with it: S. cerevisiae rad14 strain growth inhibition, hits give high values. How it is done:
Growth inhibition of yeast strains with defined genetic alterations is measured as a screen for potential anti-cancer activity. Selected strains with alterations in DNA damage repair or cell cycle control were exposed to compounds and growth inhibition was measured relative to vehicle treated controls. The strain used in this assay is rad14

Compounds without any hit were thinned out: in the full panel of roughly 79,000, 15% have a hit. Unmarked numbers belong to inactive results. Calls of active or inactive are those of the source. Rule as the data show it: active = growth inhibition above about 70%; inactive = the rest.

Take `CCN1CCC(O)(c2ccc(Oc3ccc(C)cc3)cc2)C(C(=O)c2ccc(Oc3ccc(C)cc3)cc2)C1` (stereo not given): the growth inhibition runs as follows: (at 1.2 µM) -38%; (at 3.7 µM) -9%; (at 11.0 µM) 96% (active); (at 33.0 µM) 95% (active); (at 100.0 µM) 92% (active).
In the same order, the values of `Oc1c2c(c(O)c3ccccc13)C1(N=N2)c2ccccc2Oc2ccccc21` are 17%, 44%, 98% (active), 96% (active) and 92% (active).
Regarding `O=C1C(CCSc2ccccc2)C(=O)N(c2ccccc2)C1c1ccccc1` (stereo not given), the growth inhibition by setting is: (at 1.2 µM) -4%; (at 3.7 µM) -21%; (at 11.0 µM) 2%; (at 33.0 µM) 93% (active); (at 100.0 µM) 87% (active).
With `O=S(=O)(c1ccccc1)N1CN2CN(C1)CN(S(=O)(=O)c1ccccc1)C2`, the growth inhibition (at 1.2 µM) was -16%; the growth inhibition (at 3.7 µM) was -16%; the growth inhibition (at 11.0 µM) was -30%; the growth inhibition (at 33.0 µM) was -24%; the growth inhibition (at 100.0 µM) was -26%.
`COc1ccc2c(c1)CCCC(Br)C2=O` (stereo not given): the growth inhibition was 3% (at 1.2 µM); 2% (at 3.7 µM); 14% (at 11.0 µM); 64% (at 33.0 µM); 98% (active) (at 100.0 µM).
In the same order, the values of `O=C(NNc1ccccc1)C(CCCCNS(=O)(=O)Cc1ccccc1)NS(=O)(=O)Cc1ccccc1` (stereo not given) are 0%, 1%, 3%, 13% and 18%.
With `O=C(NCCNCCNC(=O)c1cc(-c2ccccc2)nc2ccccc12)c1cc(-c2ccccc2)nc2ccccc12`, the growth inhibition is, setting by setting: (at 1.2 µM) -3%; (at 3.7 µM) -1%; (at 11.0 µM) -2%; (at 33.0 µM) 4%; (at 100.0 µM) 4%.
Take `Clc1ccc(/C(=C\c2ccccc2)Cn2ccnc2)cc1`: the growth inhibition reads like this: (at 1.2 µM) 38%; (at 3.7 µM) 51%; (at 11.0 µM) 68%; (at 33.0 µM) 81% (active); (at 100.0 µM) 80% (active).
